Screening data as filed in PubChem BioAssay.
HT1080 IDH1KD tx – toxicity to HT-1080 IDH1 knockdown cells (counter line). HT-1080 IDH1 knockdown viability, ATP luminescence, 48 h. Potency, µM (highest dose often 46.1 µM), most hits filed as cytotoxic. 360,000 tested, 2% active
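Luminescent ATP read-out (CellTiter-Glo, 10 min at room temperature) after 48 h compound exposure at 37 °C gave viability of IDH1-knockdown HT-1080 cells. Activity was normalised to DMSO and cell-free wells, then fitted as concentration-response curves.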
HT1080NT lethal – kills 2HG-producing HT-1080-NT fibrosarcoma cells; Potency, µM (doses to about 46.1 µM), hits mostly cytotoxic; HT-1080-NT fibrosarcoma viability, CellTiter-Glo ATP luminescence, 48 h; 360,000 tested, 1.6% active;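 further: NT is the 2HG producing partner of a matched IDH1 knockdown line; nearly all actives have a fitted effect of over 55% in size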
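Luminescent CellTiter-Glo readout after 48 hours of compound exposure at 37 degrees C defined viability of HT-1080-NT cells. Activity was normalized to DMSO wells and cell-free media wells; concentration-response curves were fitted and assigned curve classes.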
KB-V1 cytotox – KB-V1 MDR subline cytotoxicity. Potency, µM (highest dose often 46.1 µM), most hits filed as cytotoxic. 400,000 tested, 3.4% active. AID 1347076. KB-V1 MDR cells viability, CellTiter-Glo, 72 h; further: nearly all actives have a fitted effect of over 60% in size
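qHTS viability screen in drug-selected KB-V1 MDR cells: 72 h compound treatment at 37 degrees C, ATP luminescence end point.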
KB-3-1 tox – kills parental KB-3-1 adenocarcinoma cells; KB-3-1 viability, CellTiter-Glo ATP luminescence, 72 h; Potency, µM (doses to about 46.1 µM), usual class: cytotoxic; 400,000 tested, 1.4% active; AID 1347075; further: nearly all actives have a fitted effect of over 60% in size
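Cytotoxicity measured as CellTiter-Glo luminescence after 72 h at 37 C. Compound titrations were pinned onto drug-naive KB-3-1 parental adenocarcinoma cells grown in DMEM with 10% FBS, and normalized data fitted to concentration-response curves.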
DT40 TDP1 no CPT – qHTS for Inhibitors of human tyrosyl-DNA phosphodiesterase 1 (TDP1): qHTS in cells in absence of CPT; DT40 Tdp1-/- hTDP1 cells, no CPT, ATP luminescence, 48 h; Potency, µM (titrated, usually from 46.2 µM), most hits filed as inhibitors; 420,000 tested, 15% active; AID 686978, 2013; further: nearly all actives have a fitted effect of over 55% in size
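Chicken DT40 Tdp1-/- cells complemented with human TDP1, screened without camptothecin (DMSO vehicle only), 400 cells/well. Compounds pin-transferred, cells incubated at 37 °C for at least 48 hr. Growth read as ATP-dependent luminescence (CellTiter-Glo, 30 min at RT).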
TDP1 cell CPT – growth inhibition of DT40 Tdp1-/-;hTDP1 cells with camptothecin (screen for TDP1 inhibitors); chicken DT40 Tdp1-/-;hTDP1 cells + 20 nM CPT, ATP luminescence, 48 h; Potency, µM (top dose mostly 46.2 µM), actives largely listed as inhibitors; 420,000 tested, 12% active; further: nearly all actives have a fitted effect of over 55% in size
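Chicken DT40 Tdp1-/- cells stably complemented with human TDP1 were seeded at 400 cells/well in medium containing 20 nM camptothecin, exposed to pin-transferred compounds, and grown at 37 °C for at least 48 hr. Viability was read as ATP luminescence.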
Hits are given with their value; - = inactive; ? = inconclusive; . = no result given; ! = a repeat was not active. Compounds with a hit are over-represented: about 19% of the library has one in this group of screens. The call rests on the fitted dose curve; in most records, active means well fitted curve in the direction sought with a large enough effect; inconclusive means small, poorly fitted or top-dose-only effect, or another doubt; inactive means no such curve, though single readings can be large; an effect the other way counts as inactive or inconclusive.

SMILES | HT1080 IDH1KD tx | HT1080NT lethal | KB-V1 cytotox | KB-3-1 tox | DT40 TDP1 no CPT | TDP1 cell CPT
CCCCc1ccc(NC(=O)Nc2cnccn2)cc1 | ? | ? | ? | 12µM | 23µM | 15µM
Cc1cc(NCC2CCCCC2)nc2ccccc12 | 7.31µM | ? | 9.2µM | - | 23.1µM | ?
COc1cc(O)c(C(CCN2CCOCC2)c2ccc3c(c2)OCO3)c(OC)c1 (configuration not stated) | - | - | - | - | ? | ?
Cc1cccc(NC(=O)CSc2nnc(N)s2)c1 | . | . | . | . | - | -
CCOc1ccc(CN2CCN(Cc3ccc4c(c3)c3ccccc3n4CC)CC2)cc1 | . | . | . | . | 14.6µM | ?
O=C(/C=C/c1ccccc1)NC(=S)NNC(=O)c1cnccn1 | ? | - | ? | ? | 5.8µM | 3.3µM
COc1cccc(C(=O)NC(=S)Nc2ccccc2N2CCOCC2)c1 | - | - | . | . | ? | ?
CCOC(=O)c1cccc(NC(=O)CCc2c(C)nc3c4cccnc4nn3c2C)c1 | . | . | ? | - | - | ?
Cc1cc(C)c(NC(=O)C2CCN(c3nc4ccccc4n4cccc34)CC2)c(C)c1 | . | . | . | . | ? | -
CCCS(=O)(=O)Nc1cc(-c2cn3cccc(C)c3n2)ccc1C | . | . | - | - | 18.4µM | ?
COC(=O)N1CCC2(CC1)CCN(c1ccncc1)CC2 | . | . | . | . | 16µM | 7.3µM
Cc1ccc(Cc2c(C3CCCCC3)nc3ccc(Cl)cn23)cc1 | - | ? | - | - | ? | ?
COC(=O)c1c(-c2ccc(N(C)C)cc2)sc2ccc(OC)cc12 | - | ? | - | - | 13µM | ?
CCCCCCSc1cc(-c2nc3cc(C)ccn3c2NCCCC)ccc1OC | 23.1µM | 25.9µM | 20.6µM! | - | 16.4µM | 13µM
COc1cccc(NC(=O)C2(C)CCN2C(=O)Cc2ccc(C(C)C)cc2)c1 (configuration not stated) | - | - | - | - | ? | 18µM
Cc1oc(-c2cccc(Br)c2)nc1Cn1c(SCc2cccc(F)c2)nc2cccnc21 | . | . | . | . | 21µM | ?
O=C(c1cnn2c(C(F)(F)F)cc(-c3cccs3)nc12)N1CCN(Cc2ccccc2)CC1 | - | - | - | - | 15µM | ?
COc1ccccc1OCCSc1nc2ccccc2n1CC(N)=O | - | - | - | - | - | -
Cc1ccc(-c2nc(C#N)c(N3CCC(C(N)=O)CC3)o2)cc1 | - | - | - | - | - | -
Cc1ccc(C(NC(=O)c2ccccc2)C(Cl)(Cl)Cl)cc1 (configuration not stated) | - | - | ? | - | 21µM | 15µM
CCCc1ccc2oc(C(=O)N(Cc3ccncc3)CC3CCCO3)c(C)c2c1 (configuration not stated) | ? | ? | - | - | 18µM | ?
COc1cccc(CN2CCC(C(=O)Nc3ccc(-c4cccc(C)c4)cc3)CC2)c1O | ? | ? | ? | - | 16µM | 16µM
COC(=O)c1ccn(-c2nc(-c3ccco3)cc(C(F)(F)F)n2)n1 | - | - | - | - | ? | -
CC(C)c1ccc(/C=C(\c2nc3ccccc3[nH]2)S(=O)(=O)c2ccccc2)cc1 | 3.3µM | 5.2µM | 2.6µM | ? | 4.6µM | 4.6µM
COc1cc(NC(=O)CN2CCC(Cc3ccccc3)CC2)c(C)cc1[N+](=O)[O-] | - | - | - | - | 8.2µM | 7.3µM
SMILES | HT1080 IDH1KD tx | HT1080NT lethal | KB-V1 cytotox | KB-3-1 tox | DT40 TDP1 no CPT | TDP1 cell CPT
O=S(=O)(c1ccc(Cl)cc1)N1CCCC1c1nc2ccccc2s1 (configuration not stated) | - | - | - | ? | - | -
O=S(=O)(Cc1ccc(Cl)cc1)CC(O)COCc1ccccc1 (configuration not stated) | - | - | ? | - | - | -
Cc1cc(C)cc(OCc2cc(=O)n3cc(C)sc3n2)c1 | . | . | - | - | - | -
Cc1nn(Cc2ccccc2)c(Cl)c1/C=N/NC(=O)c1cccnc1 | - | - | - | - | ? | -
Cc1cccc(NC(=O)CN2C(=O)N/C(=C/c3cc(C)n(C(C)C)c3C)C2=O)c1 | - | - | - | - | ? | ?
Cc1ccc(-c2cn3c(n2)sc2cc(C(=O)NC4CCCCCC4)ccc23)cc1 | . | . | - | - | 16µM | 10µM
CC(C)(C)C1(O)CC(C(F)(F)F)=NN1C(=O)CCc1ccccc1 (configuration not stated) | - | - | - | - | - | -
COc1ccc(C2CC(c3ccccc3)=NN2C(=S)Nc2ccccc2)cc1 (configuration not stated) | - | - | - | - | ? | ?
O=C(O)c1ccccc1C(=O)NC1CCCc2ccccc21 (configuration not stated) | - | - | - | - | - | -
